Records with an inconclusive call do not appear. Calls of active or inactive are those of the source.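 How the source made its calls, unless noted: active means GFP response, as percent of the DMSO control, above the screen-wide mean plus 3 SD, about 139; inconclusive means no response measured because the compound's own fluorescence interfered; inactive means the rest.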
What was measured:
[1] = rapamycin-like changes in RPL19A-GFP expression – cell-based, S. cerevisiae, multiplex flow cytometry, primary screen (AID 1862; in the data active means percent of DMSO control GFP below about 86%;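 further: lower values mimic rapamycin by blocking the RPL19A rise seen in DMSO cells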); details: S. cerevisiae RPL19A-GFP strain, flow cytometry fluorescence, 3 h; at 10 µM; stronger effect = lower value
[2] = TOR pathway GLN3 branch reporter MEP2-GFP changes – S. cerevisiae, multiplex flow cytometry, primary screen (AID 1867);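 further: median GFP channel fluorescence of barcode-gated MEP2-GFP cells measured by flow cytometry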; details: S. cerevisiae MEP2-GFP strain, 3 h, at 10 µM, stronger effect = higher value, 100% means same as DMSO wells
[3] = TOR pathway RTG branch CIT2 reporter changes – S. cerevisiae, GFP fusion, multiplex flow cytometry, primary screen (AID 1870;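 active means percent response above a set limit, the screen-wide mean plus 3 SD, cut at about 130% in these data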;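 further: barcoded CIT2-GFP strain pooled with four other GFP strains with rapamycin as positive control; median GFP fluorescence per well over plate mean of DMSO wells so 100% = DMSO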); details: S. cerevisiae CIT2-GFP expression, 3 h, at 10 µM, stronger effect = higher value
[4] = TOR pathway LAP4-GFP level changes – S. cerevisiae, multiplex flow cytometry, primary screen (AID 1873;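 active means GFP signal, as percent of the solvent control, above the screen mean plus 3 SD, about 149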); details: S. cerevisiae LAP4-GFP expression, 3 h, at 10 µM, stronger effect = higher value
[5] = yeast AGP1-GFP level changes, GLN3 branch – cell-based, multiplex flow cytometry, S. cerevisiae, primary screen (AID 1887;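 active means GFP signal above the screen-wide mean plus 3 SD, that is over about 124.5% of the solvent control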;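 further: AGP1-GFP fusion strain of S. cerevisiae within a five-strain barcoded multiplex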); details: 3 h, at 10 µM, stronger effect = higher value
[6] = reduced mouse 2C T cell binding to pMHC/ICAM-1 vesicles – MLPCN validation set, flow cytometry, LFA-1/ICAM-1 modulator project, pilot screen (AID 2523;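 active means response below a set limit, under 55% cells CD8-positive and vesicle-bound, and CD8 cells' 90th-percentile brightness under 279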;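 on vesicle binding response: mean PE anti-B7-1 fluorescence of CD8+ cells relative to row control; 100% = QL9-loaded vesicles with DMSO vehicle in the same plate row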); details: 2C mouse CD8+ T cells, at 7 µM, stronger effect = lower value; double positive events: measured here: CD8+/vesicle+ event percentage
[7] = biological target: Integrin beta-1 (Homo sapiens) + Integrin alpha-4 (Homo sapiens) (UniProt P13612+P05556); test: alpha4beta1 integrin LIBS antibody binding reduction – U937 cells, HUTS-21 mAb, flow cytometry, validation set, VLA-4 allosteric modulator project, pilot screen (AID 2674;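 active means inhibition above 50%, about 3 SD of the validation set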;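 further: antibody binding induced by the VLA-4 ligand LDV present at three times its Kd; 0% = LDV ligand with antibody and no compound and 100% = antibody without LDV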); details: HUTS-21 LIBS mAb binding, at 6.7 µM, stronger effect = higher value, binding induced by LDV ligand
Integrin beta-1 (Homo sapiens) + Integrin alpha-4 (Homo sapiens), sequence (P05556 whole entry, looked up): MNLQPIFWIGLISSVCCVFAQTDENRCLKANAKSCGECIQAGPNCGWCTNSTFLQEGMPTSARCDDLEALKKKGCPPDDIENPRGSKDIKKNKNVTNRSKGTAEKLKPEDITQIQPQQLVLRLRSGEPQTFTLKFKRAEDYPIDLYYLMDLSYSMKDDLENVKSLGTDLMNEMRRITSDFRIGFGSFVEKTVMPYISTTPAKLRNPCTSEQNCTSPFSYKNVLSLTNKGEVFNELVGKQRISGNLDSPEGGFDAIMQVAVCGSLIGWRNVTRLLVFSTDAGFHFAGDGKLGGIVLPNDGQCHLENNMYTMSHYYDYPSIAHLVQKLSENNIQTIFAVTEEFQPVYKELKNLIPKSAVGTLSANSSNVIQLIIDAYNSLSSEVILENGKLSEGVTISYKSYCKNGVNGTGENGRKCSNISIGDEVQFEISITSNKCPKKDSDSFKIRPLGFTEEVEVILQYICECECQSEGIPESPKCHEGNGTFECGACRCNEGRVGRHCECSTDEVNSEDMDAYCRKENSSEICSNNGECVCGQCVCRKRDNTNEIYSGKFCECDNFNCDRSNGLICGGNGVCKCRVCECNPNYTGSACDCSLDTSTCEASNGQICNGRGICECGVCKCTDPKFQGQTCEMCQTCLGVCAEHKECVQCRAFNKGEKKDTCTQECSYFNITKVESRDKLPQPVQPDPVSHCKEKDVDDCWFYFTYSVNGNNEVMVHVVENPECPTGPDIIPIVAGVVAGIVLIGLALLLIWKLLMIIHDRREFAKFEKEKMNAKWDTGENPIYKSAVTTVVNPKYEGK
Integrin beta-1 (Homo sapiens) + Integrin alpha-4 (Homo sapiens), sequence (P13612 whole entry, looked up): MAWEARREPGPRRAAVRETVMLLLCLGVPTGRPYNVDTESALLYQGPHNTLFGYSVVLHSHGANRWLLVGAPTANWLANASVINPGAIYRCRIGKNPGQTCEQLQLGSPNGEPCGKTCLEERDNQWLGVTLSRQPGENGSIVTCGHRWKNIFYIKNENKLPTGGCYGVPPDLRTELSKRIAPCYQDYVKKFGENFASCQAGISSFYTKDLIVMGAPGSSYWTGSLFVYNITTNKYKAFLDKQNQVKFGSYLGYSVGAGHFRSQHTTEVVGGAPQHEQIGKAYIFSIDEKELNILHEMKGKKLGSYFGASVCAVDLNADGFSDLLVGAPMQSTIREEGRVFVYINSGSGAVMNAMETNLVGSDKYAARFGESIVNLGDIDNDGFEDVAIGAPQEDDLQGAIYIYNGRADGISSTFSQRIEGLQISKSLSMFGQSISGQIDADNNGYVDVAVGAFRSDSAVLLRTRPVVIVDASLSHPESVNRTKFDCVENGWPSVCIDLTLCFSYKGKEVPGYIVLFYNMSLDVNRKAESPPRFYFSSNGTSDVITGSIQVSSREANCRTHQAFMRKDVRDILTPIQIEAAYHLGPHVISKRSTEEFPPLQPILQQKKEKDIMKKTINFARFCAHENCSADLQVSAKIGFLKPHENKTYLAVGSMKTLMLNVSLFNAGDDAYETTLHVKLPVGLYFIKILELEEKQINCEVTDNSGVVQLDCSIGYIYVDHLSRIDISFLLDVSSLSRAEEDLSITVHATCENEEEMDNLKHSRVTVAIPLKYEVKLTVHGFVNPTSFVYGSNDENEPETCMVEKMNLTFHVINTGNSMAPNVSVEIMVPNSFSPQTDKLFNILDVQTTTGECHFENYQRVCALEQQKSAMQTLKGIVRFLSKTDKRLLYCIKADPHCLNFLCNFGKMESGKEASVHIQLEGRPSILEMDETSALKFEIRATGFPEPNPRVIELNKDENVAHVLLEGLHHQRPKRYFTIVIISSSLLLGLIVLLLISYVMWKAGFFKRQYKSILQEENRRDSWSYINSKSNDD

[8] = calorie-restriction mimetic ROS inhibitors, yeast – validation compound set, pilot screen (AID 2706;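 active means superoxide response below 65% of plate, a cut near 3 SD across the whole screen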;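 further: yeast exposed to compound for one week at 30 degrees C before staining; 100% = mean of all compound wells on the same plate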); details: S. cerevisiae aging, superoxide DHE fluorescence; at 10 µM, stronger effect = lower value
[9] = biological target: Beta-adrenergic receptor kinase 1 (Homo sapiens) (UniProt P25098); test: GRK2 binders displacing RNA aptamer, biochemical, validation, human GRK2, bead flow cytometry (AID 488806;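 active means aptamer binding inhibition above 30%, about 3 SD of noise from non-fluorescent compounds; inactive means inhibition at or below 30%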); details: bead-bound GRK2, FAM-aptamer displacement, at 10 µM, stronger effect = higher value
Beta-adrenergic receptor kinase 1 (Homo sapiens), sequence (P25098 whole entry, looked up): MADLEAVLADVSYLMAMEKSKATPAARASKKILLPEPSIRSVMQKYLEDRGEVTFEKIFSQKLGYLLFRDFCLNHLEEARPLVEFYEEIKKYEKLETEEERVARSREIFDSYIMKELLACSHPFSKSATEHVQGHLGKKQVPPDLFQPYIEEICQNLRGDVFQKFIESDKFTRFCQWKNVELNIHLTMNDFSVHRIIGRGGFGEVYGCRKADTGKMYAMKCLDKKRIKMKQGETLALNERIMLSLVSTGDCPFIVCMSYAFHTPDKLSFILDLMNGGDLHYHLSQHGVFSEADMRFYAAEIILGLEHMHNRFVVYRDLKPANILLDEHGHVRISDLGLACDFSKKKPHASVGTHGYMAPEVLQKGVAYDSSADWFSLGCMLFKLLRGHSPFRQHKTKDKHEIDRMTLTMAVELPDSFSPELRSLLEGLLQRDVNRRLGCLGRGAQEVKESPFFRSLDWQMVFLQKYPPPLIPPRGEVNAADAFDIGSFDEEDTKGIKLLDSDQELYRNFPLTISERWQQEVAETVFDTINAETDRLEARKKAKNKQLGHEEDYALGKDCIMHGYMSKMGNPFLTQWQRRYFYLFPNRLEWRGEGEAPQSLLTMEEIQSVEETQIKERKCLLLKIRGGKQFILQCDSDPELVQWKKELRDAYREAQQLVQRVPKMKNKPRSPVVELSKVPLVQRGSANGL

[10] = biological target: Beta-2 adrenergic receptor (Homo sapiens) (UniProt P07550); test: agonist-induced loss of surface beta2AR – cell-based, FAP fluorogen, flow cytometry, validation set, pilot screen (AID 504459;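 active means percent response above 42, roughly 3 SD of non-fluorescent test compounds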;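 further: agonist-driven loss of surface beta2AR via internalization measured by FAP dye flow cytometry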); details: Am2.2-beta2AR cells, at 10 µM, stronger effect = higher value
Beta-2 adrenergic receptor (Homo sapiens), sequence (P07550 whole entry, looked up): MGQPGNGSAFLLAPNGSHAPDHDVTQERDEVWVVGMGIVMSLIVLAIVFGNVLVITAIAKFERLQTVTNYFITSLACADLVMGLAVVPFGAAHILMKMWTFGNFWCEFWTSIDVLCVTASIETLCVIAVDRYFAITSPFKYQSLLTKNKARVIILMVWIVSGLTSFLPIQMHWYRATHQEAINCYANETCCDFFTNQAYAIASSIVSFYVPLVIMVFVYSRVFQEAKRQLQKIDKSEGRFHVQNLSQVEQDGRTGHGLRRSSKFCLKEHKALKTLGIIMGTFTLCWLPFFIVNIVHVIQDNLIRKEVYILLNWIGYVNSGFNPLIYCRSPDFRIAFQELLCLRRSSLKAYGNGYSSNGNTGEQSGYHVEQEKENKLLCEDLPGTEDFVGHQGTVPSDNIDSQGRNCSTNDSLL

[11] = biological target: AP-2 complex subunit beta (Homo sapiens) (UniProt P63010); test: beta-arrestin/AP2 interaction blockers – biochemical, validation set, GST-AP2 beads, flow cytometry, pilot screen (AID 504541;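 active means inhibition above 54%, about 3 SD of non-fluorescent compounds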;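 further: AP2 carries R879A mutation and is captured from E. coli lysate; bead-bound FITC arrestin peptide fluorescence measuring arrestin peptide binding to AP2; 0% = DMSO wells and 100% = excess unlabeled arrestin peptide control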); details: FITC arrestin peptide, at 10 µM, stronger effect = higher value, AP2 beta2 appendage fragment, R879A mutant
AP-2 complex subunit beta (Homo sapiens), sequence (P63010 whole entry, looked up, the tested form may be a part, one chain of several): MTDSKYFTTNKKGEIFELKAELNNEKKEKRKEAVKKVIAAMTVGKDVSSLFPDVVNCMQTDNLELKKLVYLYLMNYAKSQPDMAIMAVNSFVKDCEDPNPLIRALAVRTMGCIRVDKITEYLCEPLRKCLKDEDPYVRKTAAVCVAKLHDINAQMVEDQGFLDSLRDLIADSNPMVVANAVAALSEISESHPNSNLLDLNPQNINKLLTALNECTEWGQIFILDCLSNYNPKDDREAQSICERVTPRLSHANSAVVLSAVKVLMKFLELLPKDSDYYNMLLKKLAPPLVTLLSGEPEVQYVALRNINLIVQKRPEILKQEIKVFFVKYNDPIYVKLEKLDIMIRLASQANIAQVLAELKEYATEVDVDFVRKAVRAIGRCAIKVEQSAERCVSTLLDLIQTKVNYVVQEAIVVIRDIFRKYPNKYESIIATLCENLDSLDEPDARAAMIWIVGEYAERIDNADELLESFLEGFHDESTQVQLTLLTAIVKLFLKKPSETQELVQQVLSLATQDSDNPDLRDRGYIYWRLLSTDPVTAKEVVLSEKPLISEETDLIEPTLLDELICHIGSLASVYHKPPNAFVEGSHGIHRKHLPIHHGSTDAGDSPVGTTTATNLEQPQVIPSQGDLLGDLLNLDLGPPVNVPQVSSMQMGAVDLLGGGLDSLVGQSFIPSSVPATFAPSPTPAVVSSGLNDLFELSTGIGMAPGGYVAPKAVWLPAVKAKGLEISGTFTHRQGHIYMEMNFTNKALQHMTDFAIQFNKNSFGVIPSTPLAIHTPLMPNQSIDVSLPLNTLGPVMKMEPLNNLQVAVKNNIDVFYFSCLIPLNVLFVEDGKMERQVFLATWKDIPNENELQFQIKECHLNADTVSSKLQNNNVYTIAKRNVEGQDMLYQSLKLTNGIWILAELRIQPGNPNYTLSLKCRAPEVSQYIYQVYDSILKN

[12] = cytosolic pH regulators acting via V-ATPase – S. cerevisiae, pHLuorin, HTS validation (AID 504600; in the data active means response above about 15%;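 further: plate controls were DMSO for no effect and reference compound for full effect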); details: V-ATPase proton transport, at 10 µM, stronger effect = higher value
[13] = system: anti-desmoglein-3 scFv antibody binding to human DSG3; test: blockers of pathogenic pemphigus antibody–desmoglein-3 binding – biochemical, validation compound set, bead-based, flow cytometry, pilot screen (AID 588368;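 active means binding below the plate cutoff, the plate median minus 3 SD, with a reading above zero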;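 further: signal is the median channel fluorescence of bead-bound GFP antibody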); details: Protein G beads, DSG3-Fc, scFv-GFP binding, at 10 µM, stronger effect = lower value
[14] = biological target: ATP-binding cassette sub-family B member 6 (Homo sapiens) (UniProt Q9NP58); test: blockers of ABCB6-driven porphyrin uptake – K562-ABCB6 cells, flow cytometry, validation set, pilot screen (AID 588550;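 active means inhibition above the screen-wide mean plus 3 SD, about 51%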;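 further: 0% = DMSO wells and 100% = benzethonium chloride 70 µM positive control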); details: K562-ABCB6 porphyrin accumulation, 1 h, at 10 µM, stronger effect = higher value
ATP-binding cassette sub-family B member 6 (Homo sapiens), sequence (Q9NP58 whole entry, looked up): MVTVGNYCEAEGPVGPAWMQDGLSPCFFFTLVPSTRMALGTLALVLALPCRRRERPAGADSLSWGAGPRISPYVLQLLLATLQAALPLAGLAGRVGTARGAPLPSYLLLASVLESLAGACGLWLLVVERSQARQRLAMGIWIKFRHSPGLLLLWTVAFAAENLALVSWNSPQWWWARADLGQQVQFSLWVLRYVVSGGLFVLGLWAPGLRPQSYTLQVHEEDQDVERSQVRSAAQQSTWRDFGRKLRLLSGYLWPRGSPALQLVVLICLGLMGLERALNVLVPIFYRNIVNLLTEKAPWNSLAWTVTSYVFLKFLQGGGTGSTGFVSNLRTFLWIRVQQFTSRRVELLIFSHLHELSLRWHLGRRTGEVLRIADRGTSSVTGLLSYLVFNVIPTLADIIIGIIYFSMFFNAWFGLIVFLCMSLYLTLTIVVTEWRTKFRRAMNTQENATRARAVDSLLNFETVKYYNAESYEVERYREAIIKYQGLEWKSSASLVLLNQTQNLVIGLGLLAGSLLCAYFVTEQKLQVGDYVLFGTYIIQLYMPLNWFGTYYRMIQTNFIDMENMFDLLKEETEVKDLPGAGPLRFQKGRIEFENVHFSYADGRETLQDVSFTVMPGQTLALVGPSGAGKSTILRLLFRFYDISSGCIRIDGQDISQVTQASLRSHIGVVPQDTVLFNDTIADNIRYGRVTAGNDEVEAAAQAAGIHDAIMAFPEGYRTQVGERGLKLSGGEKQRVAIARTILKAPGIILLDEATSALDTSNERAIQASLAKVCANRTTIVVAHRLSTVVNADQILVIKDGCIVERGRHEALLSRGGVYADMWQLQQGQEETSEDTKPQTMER

[15] = AML differentiation inducers, ER-HoxA9 marrow cells – cell-based, GFP/MAC1 double positive, flow cytometry, validation set, primary screen (AID 588685;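 active means differentiation response of at least 50%, scaled between solvent and reference control, from cells with both markers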;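 further: compound exposure lasts four days before antibody staining and flow analysis; 0% = DMSO wells and 100% = 5 µM fulvestrant positive control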); details: stronger effect = higher value, normalized: vehicle 0, fulvestrant 100
[16] = Nile Red efflux blockade in pump-expressing yeast – validation compound set, multiplex, phenotypic, pilot screen (AID 588506;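 active means efflux inhibition above 0.42, the validation set average plus 4 SD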;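 further: Nile Red retained in cells so higher fluorescence means more efflux inhibition; 0 = negative control wells and 1 = enniatin B 25 µM full block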); details: S. cerevisiae pump-expressing triplex, Nile Red efflux flow cytometry; at 10 µM; stronger effect = higher value; the pumps come from Candida albicans

SMILES	percent of DMSO control GFP [1]	GFP response vs DMSO [2]	percent response of DMSO control [3]	GFP response vs DMSO [4]	GFP response, % of DMSO [5]	double positive events [6]	vesicle binding response [6]	inhibition [7]	superoxide response (% of plate) [8]	aptamer binding inhibition [9]	response [10]	inhibition [11]	response [12]	binding (% of control) [13]	inhibition [14]	differentiation response [15]	efflux inhibition (fraction of control) [16]
Nc1nnc(-c2cccc(Cl)c2Cl)c(N)n1	101% (inactive)	108% (inactive)	103% (inactive)	100% (inactive)	103% (inactive)	49.8%	120% (inactive)	9.63% (inactive)	110% (inactive)	2% (inactive)	6.9% (inactive)	-13.2% (inactive)	-3.91% (inactive)	94.9% (inactive)	4% (inactive)	-8.96% (inactive)	
CCc1cc(=O)oc2cc(C)c(CN3CCCC(C)C3)c(O)c12 (stereo not given)	102% (inactive)	103% (inactive)	103% (inactive)	84.3% (inactive)	94.9% (inactive)	52.2%	161% (inactive)	-5.84% (inactive)	105% (inactive)	2% (inactive)		26.7% (inactive)	-0.18% (inactive)	73.4% (inactive)	5% (inactive)	-18% (inactive)	0.18 (inactive)
CCOC(=O)C1(CCCc2ccccc2)CCN(C2CCN(C(C)=O)CC2)CC1	97.1% (inactive)	101% (inactive)	99.8% (inactive)	92.3% (inactive)	92.4% (inactive)	52%	138% (inactive)	-12.4% (inactive)	103% (inactive)	9% (inactive)		12.5% (inactive)	-6.58% (inactive)	109% (inactive)	9% (inactive)	-13.1% (inactive)	0.37 (inactive)
CCC(C)NCCOCCOc1ccc(Cl)c2ccccc12 (stereo not given)	96.6% (inactive)	123% (inactive)	107% (inactive)	99% (inactive)	96.1% (inactive)	56.7%	204% (inactive)	26.8% (inactive)	83.4% (inactive)	-5% (inactive)	34.5% (inactive)		-0.59% (inactive)	108% (inactive)	6% (inactive)	24.6% (inactive)	0.09 (inactive)
CN(C)c1ccc(O)c2c1CC1CC3[C@@H](N(C)C)C(=O)C(C(N)=O)=C(O)[C@]3(O)C(=O)C1=C2O (stereo not given in full)	100% (inactive)	101% (inactive)	97.6% (inactive)	93.7% (inactive)	93% (inactive)	63%	162% (inactive)	4.27% (inactive)	99.5% (inactive)	29% (inactive)	1.7% (inactive)	6.63% (inactive)	-2.16% (inactive)	93.6% (inactive)	6% (inactive)	-3.11% (inactive)	
CC(C)Cc1ccc(C(C)C(=O)Nc2ccc(O)cc2)cc1 (stereo not given)	103% (inactive)	105% (inactive)	107% (inactive)	106% (inactive)	99.7% (inactive)	58.6%	178% (inactive)	13.8% (inactive)	110% (inactive)	2% (inactive)		33.6% (inactive)	-13.1% (inactive)	105% (inactive)	1% (inactive)	0% (inactive)	0.14 (inactive)
CN1CCC(=C2c3ccccc3CC(=O)c3sccc32)CC1	101% (inactive)	101% (inactive)	108% (inactive)	94.8% (inactive)	101% (inactive)	62.4%	136% (inactive)	-3.77% (inactive)	96.5% (inactive)	-2% (inactive)	11.7% (inactive)	-10.2% (inactive)	1.45% (inactive)	105% (inactive)	4% (inactive)	-14.8% (inactive)	
CC(NC(=O)c1ccc(OC2CCN(Cc3ccccn3)CC2)cc1)c1ccccc1 (stereo not given)	106% (inactive)	102% (inactive)	105% (inactive)	99.4% (inactive)	100% (inactive)	59.3%	110% (inactive)	14.7% (inactive)	93.3% (inactive)	-2% (inactive)		32.2% (inactive)	-10.2% (inactive)	102% (inactive)	6% (inactive)	0% (inactive)	-0.31 (inactive)
CC(C)c1ccccc1OCCNC(=S)NC(=O)c1cccnc1	98.2% (inactive)	97.4% (inactive)	92% (inactive)	96.5% (inactive)	96.3% (inactive)	62.4%	185% (inactive)	22.8% (inactive)	105% (inactive)	-3% (inactive)	4.29% (inactive)		-2.54% (inactive)	99.7% (inactive)	3% (inactive)	100% (active)	1.3 (active)
O=C(/C=C/c1ccco1)N1CCN(c2ccccc2)CC1	103% (inactive)	90.8% (inactive)	107% (inactive)	86.3% (inactive)	92.7% (inactive)	56.2%	210% (inactive)	8.15% (inactive)	89% (inactive)	1% (inactive)		6.32% (inactive)	5.81% (inactive)	101% (inactive)	5% (inactive)	-19.6% (inactive)	-0.09 (inactive)
